Laboratory results taken from PubChem BioAssay (NCATS).
Where “and” joins values, the source holds several entries; their conditions need not be identical. Equal entries are not always repeated. Inconclusive results are not listed. A call without a number means that no potency is given here. Calls of active or inactive are those of the source. Calls follow the shape of the dose curve; as a rule, active = well fitted curve in the direction sought with a large enough effect; inconclusive = small, poorly fitted or top-dose-only effect, or another doubt; inactive = no such curve, though single readings can be large; an effect the other way counts as inactive or inconclusive.

How the values were obtained:
[1] = Primary qHTS for inhibitors of nuclear receptor binding SET domain protein 2 (NSD2) in an isogenic RCH-ACV NSD2 p.E1099K mutant (9B) (AID 1645876); settings: RCH-ACV NSD2 E1099K (9B) viability, CellTiter-Glo, 72 h; series mostly up to 44.9 µM; also: nearly all actives have a fitted effect of over 70% in size; also: potency is read from the fitted curve at half-maximal effect
[2] = Primary qHTS for inhibitors of nuclear receptor binding SET domain protein 2 (NSD2) in an RCH-ACV wild type WT cells (2C) (AID 1645877); settings: RCH-ACV (leukaemia line) NSD2 WT (2C) viability, CellTiter-Glo, 72 h; series mostly up to 44.9 µM; also: nearly all actives have a fitted effect of over 70% in size; also: potency is read from the fitted curve at half-maximal effect
[3] = target: Rap guanine nucleotide exchange factor 3 (Homo sapiens) (UniProt O95398); assay: Confirmatory qHTS for antagonist of cAMP-regulated guanine nucleotide exchange factor 3 (EPAC1) (AID 1645880); settings: EPAC1 Rap1B-BODIPY-GDP exchange, fluorescence; series mostly up to 115 µM; also: nearly all actives have a fitted effect of over 55% in size; also: potency is read from the fitted curve at half-maximal effect
Method in brief: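 Released BODIPY-GDP fluoresces less than Rap1-bound BODIPY-GDP; the signal is followed at 480/540 nm at 5-min intervals over 30 min, after 5 min at room temperature. Reactions contain 100 nM EPAC1, 250 nM RAP1B-BODIPY-GDP and 50 uM GDP; results are normalized to ATA and DMSO.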

[4] = target: Rap guanine nucleotide exchange factor 3 (Homo sapiens) (UniProt O95398); assay: Confirmatory qHTS for agonist of cAMP-regulated guanine nucleotide exchange factor 3 (EPAC1) (AID 1645881); settings: EPAC1 Rap1B BODIPY-GDP exchange fluorescence; series mostly up to 154 µM;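 also: EPAC1 catalysed release of BODIPY-GDP from Rap1B seen as fluorescence loss; nearly all actives have a fitted effect of over 75% in size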

Sequence of Rap guanine nucleotide exchange factor 3 (Homo sapiens) (O95398 whole entry, looked up): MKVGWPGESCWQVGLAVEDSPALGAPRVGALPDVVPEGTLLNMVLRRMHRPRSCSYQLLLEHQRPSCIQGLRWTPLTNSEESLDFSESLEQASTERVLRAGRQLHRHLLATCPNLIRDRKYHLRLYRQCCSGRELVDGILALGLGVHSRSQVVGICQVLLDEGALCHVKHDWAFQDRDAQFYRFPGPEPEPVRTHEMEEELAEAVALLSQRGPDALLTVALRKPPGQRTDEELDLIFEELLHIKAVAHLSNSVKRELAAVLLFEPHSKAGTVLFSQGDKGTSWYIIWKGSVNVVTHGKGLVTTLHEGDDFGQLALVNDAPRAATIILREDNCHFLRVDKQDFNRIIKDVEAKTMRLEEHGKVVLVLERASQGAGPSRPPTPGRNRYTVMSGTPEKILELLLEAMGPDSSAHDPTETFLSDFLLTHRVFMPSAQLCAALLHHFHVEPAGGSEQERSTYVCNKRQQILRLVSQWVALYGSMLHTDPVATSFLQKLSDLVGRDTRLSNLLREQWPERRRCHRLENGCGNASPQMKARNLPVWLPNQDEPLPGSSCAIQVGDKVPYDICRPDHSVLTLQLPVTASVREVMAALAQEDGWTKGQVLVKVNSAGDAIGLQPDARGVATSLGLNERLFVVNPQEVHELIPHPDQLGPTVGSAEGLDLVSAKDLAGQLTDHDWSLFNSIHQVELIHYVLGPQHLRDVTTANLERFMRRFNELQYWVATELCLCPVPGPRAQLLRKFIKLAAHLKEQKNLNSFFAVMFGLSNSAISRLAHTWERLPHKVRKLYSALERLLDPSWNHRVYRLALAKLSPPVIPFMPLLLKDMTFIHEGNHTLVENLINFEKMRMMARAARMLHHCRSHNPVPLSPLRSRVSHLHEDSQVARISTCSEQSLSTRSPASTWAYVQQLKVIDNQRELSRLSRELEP

Row | SMILES | Potency [1] | Potency [2] | Potency [3] | Potency [4]
1 | CN1CCN2c3ncccc3Cc3ccccc3C2C1 (stereo not drawn) | inactive | inactive |  | 
2 | COc1cc2nccc(Oc3ccc(NC(=O)Nc4ccc(F)cc4F)c(F)c3)c2cc1OC |  | 2.35 µM (active) |  | 
3 | CCOc1ccccc1N=Nc1c(C)[nH]n(-c2nc(-c3ccccc3)cs2)c1=O | inactive | inactive |  | 
4 | O=c1cc(-c2ccc(O)c(O)c2)oc2cc(O)cc(O)c12 | 10.5 µM (active) | 9.34 µM (active) | 6.27 µM (active) and 5.77 µM (active) and 7.57 µM (active) | inactive
5 | Cc1c(C(=O)Nc2ccc(N3C[C@@H](C)O[C@@H](C)C3)nc2)cccc1-c1ccc(OC(F)(F)F)cc1 | inactive | inactive |  | 
6 | Nc1nc(Cl)nc2c1ncn2[C@@H]1O[C@H](CO)[C@@H](O)[C@H]1F | 0.0231 µM (active) | 0.0206 µM (active) |  | 
7 | CC(=O)NCCC(=O)N[C@@H](CCC(N)=O)C(=O)N[C@@H](CO)C(=O)N[C@@H](CCC(N)=O)C(=O)N[C@@H](CCC(N)=O)C(=O)N[C@H](C(=O)N[C@@H](Cc1ccccc1)C(=O)N[C@]1(C)CCCCCCC=CCCC[C@@](C)(C(=O)N[C@@H](CCC(N)=O)C(=O)N[C@@H](CC(N)=O)C(N)=O)NC(=O)[C@H](CC(C)C)NC(=O)[C@H](CC(C)C)NC(=O)[C@@H](CCCNC(=N)N)NC(=O)[C@H](Cc2c[nH]c3ccccc23)NC(=O)[C@H](CC(C)C)NC(=O)[C@H](CC(N)=O)NC1=O)[C@H](C)O | inactive | inactive |  | 
8 | Cc1cc2nc3c(=O)[nH]c(=O)nc-3n(CC(O)C(O)C(O)CO)c2cc1C (stereo not drawn) | inactive |  | inactive | 
9 | C[C@@H](O[C@H]1OCCN(Cc2n[nH]c(=O)[nH]2)[C@@H]1c1ccc(F)cc1)c1cc(C(F)(F)F)cc(C(F)(F)F)c1 |  |  |  | inactive
